Laboratory results from PubChem BioAssay (NCATS).
Results filed as inconclusive are left out. Calls of active or inactive are those of the source. The call rests on the fitted dose curve; in most records, active means well fitted curve in the direction sought with a large enough effect; inconclusive means small, poorly fitted or top-dose-only effect, or another doubt; inactive means no such curve, though single readings can be large; an effect the other way counts as inactive or inconclusive.

What was measured:
[1] = qHTS for Inhibitors of Plasmodium falciparum (DD2) proliferation (AID 504314);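 further: parasite DNA measured by SYBR Green fluorescence after red cell lysis; plate controls were DMSO vehicle for no effect and artemisinin wells for full effect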
Summary of the method: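 Erythrocytes infected with P. falciparum (0.3% parasitemia, 2.5% hematocrit final) were incubated with compounds for 72 h at 37C, 5% CO2. Parasite DNA was detected by SYBR Green I fluorescence after saponin/Triton lysis, normalized to artemisinin (0.29 uM) and DMSO controls.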

[2] = qHTS for Inhibitors of Plasmodium falciparum (GB4) proliferation (AID 504315);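 further: 0% = DMSO vehicle and -100% = 0.29 µM artemisinin control; nearly all actives have a fitted effect of over 50% in size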
Summary of the method: (§1)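 Erythrocytes infected with P. falciparum line (0.3% parasitemia, 2.5% hematocrit final) incubated with compounds 72 h at 37 °C, 5% CO2; SYBR Green lysis buffer added, fluorescence read next day. Normalized to 0.29 uM artemisinin and DMSO.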

[3] = qHTS for Inhibitors of Plasmodium falciparum (HB3) proliferation (AID 504318);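 further: 0% = DMSO vehicle and -100% = artemisinin control; nearly all actives have a fitted effect of over 60% in size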
Summary of the method: as §1

[4] = qHTS for Inhibitors of Plasmodium falciparum (CP250) proliferation (AID 504320);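 further: plate controls were DMSO vehicle for no effect and 0.29 µM artemisinin control for full effect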
Summary of the method: as §1

[5] = biological target: Cytochrome P450 2C9 (Homo sapiens) (UniProt P11712); assay: qHTS Assay for Inhibitors and Substrates of Cytochrome P450 2C9 (AID 883); further: on the % scale 0 is the no-effect control and ±100 the full control effect; nearly all actives have a fitted effect of over 60% in size
Summary of the method: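 CYP2C9 deoxyluciferin hydroxylation, 37C, 60 min with NADPH regeneration; 10nM enzyme, 100uM Luciferin-H (KM). Glo detection reagent stopped reaction; luminescence normalized to sulphaphenazole (57uM) full inhibition.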

[6] = biological target: Cytochrome P450 3A4 (Homo sapiens) (UniProt P08684); assay: qHTS Assay for Inhibitors and Substrates of Cytochrome P450 3A4 (AID 884); further: series mostly up to about 57 µM; on the % scale 0 is the no-effect control and ±100 the full control effect; nearly all actives have a fitted effect of over 50% in size
Summary of the method: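 20 nM human CYP3A4 with 25 uM Luciferin-PPXE (at KM) in 200 mM KPO4, preincubated 10 min with compound; NADPH regeneration started a 60 min RT reaction. Luciferin detected by luminescence, normalized to 57 uM ketoconazole as full inhibition.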

[7] = biological target: Cytochrome P450 2D6 (Homo sapiens) (UniProt P10635); assay: qHTS Assay for Inhibitors and Substrates of Cytochrome P450 2D6 (AID 891); further: nearly all actives have a fitted effect of over 60% in size; further: potency means the concentration at half of the fitted maximal effect;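 on activity change, negative = inhibition: luciferin methyl ether substrate demethylated by CYP2D6 with NADPH regeneration; on the % scale 0 is the no-effect control and ±100 the full control effect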
Summary of the method: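 Human CYP2D6 (5 nM) with 30 uM Luciferin-ME EGE (at Km) in 100 mM KPO4, compound preincubated 10 min, then NADPH regeneration system for 60 min at room temperature. Luciferin read by luminescence; normalized to 1.43 uM quinidine.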

[8] = biological target: Cytochrome P450 2C19 (Homo sapiens) (UniProt P33261); assay: qHTS Assay for Inhibitors and Substrates of Cytochrome P450 2C19 (AID 899); further: on the % scale 0 is the no-effect control and ±100 the full control effect; nearly all actives have a fitted effect of over 60% in size
Summary of the method: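 In 50mM KPO4, the reaction held 5nM enzyme and KM-level (10uM) Luciferin-H EGE; it ran 60 min at 37C after NADPH regeneration and a 10 min compound preincubation. Luminescence values were scaled to 57uM ketoconazole as complete inhibition.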

[9] = qHTS for Inhibitors of Plasmodium falciparum (7G8) proliferation (AID 504316);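 further: series mostly up to about 6.7 µM; 0% = DMSO vehicle and -100% = 0.29 µM artemisinin full kill; nearly all actives have a fitted effect of over 65% in size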
Summary of the method: as §1

[10] = biological target: Cytochrome P450 3A4 (Homo sapiens) (UniProt P08684); assay: qHTS Assay for Activators of Cytochrome P450 3A4 (AID 885); further: nearly all actives have a fitted effect of over 65% in size
Summary of the method: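 20nM CYP3A4 + 25uM Luciferin-PPXE (=KM), 200mM KPO4; cpd 10 min RT; NADPH regen, 60 min RT; stop w/ detection buffer, 20 min; luminescence. Normalized to 57 uM ketoconazole.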

Sequence of Cytochrome P450 2D6 (Homo sapiens) (P10635 whole entry, looked up): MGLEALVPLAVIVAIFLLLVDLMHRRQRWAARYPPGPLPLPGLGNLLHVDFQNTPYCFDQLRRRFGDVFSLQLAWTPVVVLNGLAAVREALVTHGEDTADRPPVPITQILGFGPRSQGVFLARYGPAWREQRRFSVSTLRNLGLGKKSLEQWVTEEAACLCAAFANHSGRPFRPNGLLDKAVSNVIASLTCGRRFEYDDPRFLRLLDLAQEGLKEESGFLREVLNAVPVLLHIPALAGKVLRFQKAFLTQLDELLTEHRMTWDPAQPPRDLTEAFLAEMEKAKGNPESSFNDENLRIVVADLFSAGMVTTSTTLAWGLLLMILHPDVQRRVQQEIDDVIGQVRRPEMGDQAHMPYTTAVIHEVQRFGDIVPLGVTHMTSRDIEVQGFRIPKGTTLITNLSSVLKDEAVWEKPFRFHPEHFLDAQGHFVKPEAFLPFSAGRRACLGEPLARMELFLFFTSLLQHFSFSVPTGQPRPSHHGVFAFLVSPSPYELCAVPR
Sequence of Cytochrome P450 3A4 (Homo sapiens) (P08684 whole entry, looked up): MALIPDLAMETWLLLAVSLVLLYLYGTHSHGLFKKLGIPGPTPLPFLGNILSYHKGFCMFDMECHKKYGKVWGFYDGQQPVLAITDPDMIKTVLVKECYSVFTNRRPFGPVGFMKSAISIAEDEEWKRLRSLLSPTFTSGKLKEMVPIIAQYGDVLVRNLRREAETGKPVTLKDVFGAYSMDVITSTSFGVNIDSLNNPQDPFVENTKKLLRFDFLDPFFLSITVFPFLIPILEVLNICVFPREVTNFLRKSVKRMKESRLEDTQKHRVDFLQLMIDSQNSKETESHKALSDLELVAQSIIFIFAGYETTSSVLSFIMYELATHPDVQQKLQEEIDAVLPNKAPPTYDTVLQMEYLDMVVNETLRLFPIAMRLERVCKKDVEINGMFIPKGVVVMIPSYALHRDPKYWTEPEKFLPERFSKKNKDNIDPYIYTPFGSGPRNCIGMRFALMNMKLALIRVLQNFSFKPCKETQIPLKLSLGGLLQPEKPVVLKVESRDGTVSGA
Sequence of Cytochrome P450 2C19 (Homo sapiens) (P33261 whole entry, looked up): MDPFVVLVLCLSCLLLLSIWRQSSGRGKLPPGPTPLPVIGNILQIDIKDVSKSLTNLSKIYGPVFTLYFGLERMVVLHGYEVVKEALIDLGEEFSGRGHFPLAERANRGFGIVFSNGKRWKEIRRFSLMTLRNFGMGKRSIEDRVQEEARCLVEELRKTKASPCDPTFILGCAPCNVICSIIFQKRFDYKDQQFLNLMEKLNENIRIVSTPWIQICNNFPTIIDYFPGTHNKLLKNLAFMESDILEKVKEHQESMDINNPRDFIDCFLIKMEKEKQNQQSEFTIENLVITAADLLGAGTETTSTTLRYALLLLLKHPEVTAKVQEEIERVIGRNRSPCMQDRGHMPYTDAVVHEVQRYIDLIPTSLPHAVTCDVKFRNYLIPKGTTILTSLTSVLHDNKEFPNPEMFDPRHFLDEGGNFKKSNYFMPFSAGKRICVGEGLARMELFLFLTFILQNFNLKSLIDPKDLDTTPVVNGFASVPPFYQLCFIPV
Sequence of Cytochrome P450 2C9 (Homo sapiens) (P11712 whole entry, looked up): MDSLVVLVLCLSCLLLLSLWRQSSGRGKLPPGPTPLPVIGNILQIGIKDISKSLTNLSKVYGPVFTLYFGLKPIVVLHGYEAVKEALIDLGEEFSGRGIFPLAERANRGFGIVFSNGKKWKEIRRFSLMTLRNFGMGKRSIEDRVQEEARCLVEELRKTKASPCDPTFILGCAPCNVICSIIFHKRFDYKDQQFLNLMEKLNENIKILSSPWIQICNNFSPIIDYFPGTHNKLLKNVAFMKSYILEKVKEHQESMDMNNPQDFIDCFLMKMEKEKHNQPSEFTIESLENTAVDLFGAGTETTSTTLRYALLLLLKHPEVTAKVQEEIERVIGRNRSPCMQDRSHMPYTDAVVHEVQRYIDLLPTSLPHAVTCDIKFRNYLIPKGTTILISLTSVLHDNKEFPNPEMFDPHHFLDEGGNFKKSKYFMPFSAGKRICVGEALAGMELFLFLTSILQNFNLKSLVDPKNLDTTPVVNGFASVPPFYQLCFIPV

C#CCCCON=C1C[C@@H](O)[C@@H](O)[C@@H]2[C@H]3C(=O)N(C(C)(C)C)C(=O)[C@@H]3CC[C@H]12
inactive: Potency [1] | Potency [2] | Potency [3] | Potency [4]

C=C(C)C(=O)C=CCCCC=CC(=O)OCC
inactive: Potency [1] | Potency [2] | Potency [3] | Potency [4]

C=CC[C@@H]1C=C[C@@H](Oc2ccc(OC)cc2)[C@H](COC(=O)c2ccc(Br)cc2)O1
inactive: Potency [1] | Potency [2] | Potency [3] | Potency [4]

COC(=O)C1=NOC2(C=C(Br)C(OC)=C(Br)C2=O)C1 (configuration not stated)
inactive: activity change, negative = inhibition [5] -4.18% [at 11.4 µM] | activity change, negative = inhibition [6] -15.6% [at 11.4 µM] | activity change, negative = inhibition [7] -8.27% [at 11.4 µM] | activity, negative = inhibition [8] -27.3% [at 11.4 µM] | Potency [1] | Potency [2] | Potency [9] | Potency [3] | Potency [4]

COC[C@@H](O)[C@H]1OCc2ccccc2[C@H]1C=Cc1ccccc1
inactive: Potency [1] | Potency [2] | Potency [9] | Potency [3] | Potency [4]

COc1ccc(-c2nc(-c3ccccc3)oc2Nc2ccccc2C)cc1
inactive: Potency [1] | Potency [2] | Potency [9] | Potency [4]

COC(=O)c1c(C(=O)OC)c2c3ccccc3cc(C3CC3)n2c1C(=O)OC
inactive: Potency [1] | Potency [2] | Potency [9] | Potency [4]

COC(=O)CCCC1=CC2=CC(=O)C(C)(OC(=O)c3cccs3)C(=O)C2=CN1CCc1c[nH]c2ccccc12 (configuration not stated)
inactive: Potency [1] | Potency [2] | Potency [9] | Potency [4]

COCCN1C(=O)N[C@@H](CCc2ccccc2)[C@H](C(C)=O)[C@H]1C
inactive: Potency [1] | Potency [2] | Potency [9] | Potency [3] | Potency [4]

CCN1C(=NCCc2ccc(Br)cc2)NC(c2ccccc2)C(C(=O)OC)=C1C (configuration not stated)
inactive: Potency [1] | Potency [2] | Potency [9] | Potency [3] | Potency [4]

OC[C@H]1O[C@H](c2ccccc2)C=C[C@H]1O
inactive: Potency [1] | Potency [2] | Potency [9] | Potency [3] | Potency [4]

COC(=O)CC=C[C@@H](C)[C@@H](C=NO[C@@H](C)c1cn([C@H](CO)Cc2ccccc2)nn1)NS(=O)(=O)c1ccc(C)cc1
inactive: Potency [1] | Potency [2] | Potency [3] | Potency [4]

CC(C)CON=C1C[C@@H](O)[C@@H](O)[C@@H]2[C@H]3C(=O)N(Cc4ccc5c(c4)OCO5)C(=O)[C@@H]3CC[C@@H]12
inactive: Potency [1] | Potency [2] | Potency [4]

OC[C@H]1O[C@H](C#Cc2ccc(F)cc2F)C=C[C@H]1O
inactive: Potency [1] | Potency [2] | Potency [9] | Potency [3] | Potency [4]

COc1ccc2c(c1)C(=O)[C@H](OC(=O)Nc1cc(OC)c(OC)c(OC)c1)[C@@H](c1ccc(OC)c(Br)c1)O2
inactive: Potency [1] | Potency [2] | Potency [3] | Potency [4]

O=C(NN=C1C[C@@H](O)[C@H](O)[C@H]2[C@@H]3C(=O)N(Cc4ccc5c(c4)OCO5)C(=O)[C@@H]3CC[C@H]12)OCc1ccccc1
inactive: Potency [1] | Potency [2] | Potency [3]

COC[C@H]1O[C@H](c2ccccc2)C=C[C@H]1OCc1cccc(Br)c1
inactive: Potency [1] | Potency [2] | Potency [4]

COC[C@H]1O[C@@H]2O[C@@H]1[C@@H](C=Cc1ccccc1)C[C@H]2C
inactive: Potency [1] | Potency [2] | Potency [9] | Potency [3] | Potency [4]

CCCCCCCC1=Cc2ccc(F)cc2C(C(C(C)=O)C(=O)OC)N1C(=O)OC (configuration not stated)
inactive: Potency [1] | Potency [2] | Potency [3] | Potency [4]

C#CCNC(=O)[C@H]1C=C(OC)C(=O)C[C@H]2c3ccccc3C[C@]12C
inactive: Potency [1] | Potency [2] | Potency [3] | Potency [4]

CCCCCCCC1=CC2=CC(=O)C(C)(OC(C)=O)C(=O)C2=CN1CCc1ccccc1 (configuration not stated)
active: Potency [7] 3.16 µM
inactive: activity change, positive = activation [10] -45.9% [at 11.4 µM] | activity, negative = inhibition [8] 78.5% [at 11.4 µM] | Potency [1] | Potency [2] | Potency [9] | Potency [4]

COC(=O)[C@@]1(C=C2c3ccc(F)cc3[C@@H](OC)[C@@H]2C)[C@@H]2OCCC[C@@H]21
inactive: Potency [1] | Potency [2] | Potency [9] | Potency [3] | Potency [4]

C=CCOC(=O)[C@H](O)[C@@H](O)C(=O)OCC=C
inactive: Potency [1] | Potency [2] | Potency [3] | Potency [4]

C[C@@H]1C=CCC(=O)N[C@@H](c2ccccc2)[C@H](C)C=CCC(=O)N[C@@H]1c1ccccc1
inactive: Potency [1] | Potency [2] | Potency [3] | Potency [4]

CCN1C(=O)NC(c2cccc(C(F)(F)F)c2)C(C(=O)OC)=C1C (configuration not stated)
inactive: Potency [1] | Potency [2] | Potency [9] | Potency [4]
